# Out of some 2,300 compounds screened, about 330 (14%) showed activity.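 How the source made its calls: active = median modified Z-score above 1.96; inactive = 1.96 or below.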 These entries were drawn from the full list.
# System: HepG2 Srxn1-GFP reporter cells (+30 nM CDDO-Me)
# Test: Srxn1-GFP intensity median modified Z-score relative to plate median; higher = stronger NRF2 / oxidative stress reporter activation, active = hit call of the paper
# Conditions: 10 µM; exposure time: 24h
# Summary of the method: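 HepG2 Srxn1-GFP BAC reporter cells were seeded at 20,000 per well in 96-well plates and co-exposed for 24 h to compound at 10 μM and an NRF2 activator at 30 nM, with DMSO at ≤0.1%, in three replicate plates. Cells were fixed with formaldehyde, stained with Hoechst and imaged by confocal microscopy, and cytoplasmic GFP was measured per cell, with images holding under 100 cells discarded. The reported value is the median over replicates of each plate's modified Z-score of GFP intensity. For this score, scaling used 1.4826 × median absolute deviation.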
row,SMILES,Srxn1-GFP intensity median modified Z-score
1,C#C[C@]1(O)CC[C@H]2[C@@H]3CC=C4CC(=O)CCC4C3CC[C@@]21CC (stereo partly drawn) [euspeclibcmpd2176],0.145 (inactive)
2,NCCCc1c[nH]c2ccccc12,1.08 (inactive)
3,CC1=C2C3OC(=O)C(C)[C@@H]3CC[C@@]2(C)C=CC1=O (stereo partly drawn) [euspeclibcmpd1347],0.307 (inactive)
4,CC=C(C)C(=O)O[C@H]1C[C@@H](OC(C)=O)[C@@]2(C(=O)OC)CO[C@@H]3C2[C@]12CO[C@](O)(C(=O)OC)[C@H]2[C@](C)([C@]12O[C@@]1(C)[C@H]1C[C@@H]2OC2OC=C[C@@]21O)[C@@H]3O (stereo partly drawn) [euspeclibcmpd1486],2.24 (active)
5,C#C[C@]1(O)CCC2C3CC=C4CC(=O)CCC4C3CC[C@@]21CC (stereo partly drawn) [euspeclibcmpd2251],-0.375 (inactive)
6,O=c1n(Cl)c(=O)n(Cl)c(=O)n1Cl [euspeclibcmpd935],-0.815 (inactive)
7,c1ccc(/N=N\c2ccccc2)cc1 [euspeclibcmpd1762],0.733 (inactive)
8,C[C@]12CCC3c4ccc(OC(=O)N(CCCl)CCCl)cc4CCC3C1CC[C@@H]2O (stereo partly drawn) [euspeclibcmpd984],2.13 (active)
9,C[C@]12CCC(=O)CC1=CCC1C2CC[C@@]2(C)C1CC[C@@H]2O (stereo partly drawn) [euspeclibcmpd2134],-0.455 (inactive)
10,CCN(C)C(=O)Oc1cccc([C@H](C)N(C)C)c1 [euspeclibcmpd2067],-0.306 (inactive)
11,COC[C@]12CN(C=O)C3[C@@H]4[C@H](OC)C1[C@]3(C1CC3(O)C(OC)C(O)[C@]4(OC(C)=O)C1C3OC(=O)c1ccccc1)[C@@H](OC)C[C@H]2O (stereo partly drawn) [euspeclibcmpd1413],-0.00565 (inactive)
12,COc1cc2c(cc1O)CC1c3c(cc(O)c(OC)c3-2)CCN1C (stereo not drawn) [euspeclibcmpd1326],-0.347 (inactive)
13,COc1ccc2c(c1O)-c1c(OC)c(OC)cc3c1[C@H](C2)N(C)CC3 [euspeclibcmpd1537],-0.343 (inactive)
14,COc1cc2c3cc1Oc1c(OC)c(OC)cc4c1[C@@H](Cc1cccc(c1)Oc1ccc(c(O)c1)C[C@@H]3N(C)CC2)N(C)CC4 [euspeclibcmpd1812],2.31 (active)
15,O=C(NC(O)C(Cl)(Cl)Cl)NC(O)C(Cl)(Cl)Cl (stereo not drawn) [euspeclibcmpd2304],0.189 (inactive)
16,c1ccc2nc(N3CCNCC3)ccc2c1 [euspeclibcmpd578],-0.285 (inactive)
17,C[C@@H]1CC(Cl)CCC1C(=O)OC(C)(C)C (stereo partly drawn) [euspeclibcmpd1756],-0.159 (inactive)
18,CNC(C)(C)Cc1ccccc1 [euspeclibcmpd691],0.194 (inactive)
19,C[N+]1(C)CCc2cc3c(cc2[C@H]1C1OC(=O)c2c1ccc1c2OCO1)OCO3 (stereo partly drawn) [euspeclibcmpd1466],2.41 (active)

row,SMILES,Srxn1-GFP intensity median modified Z-score
1,CN1CCc2cc3c(cc2[C@H]1C1OC(=O)c2c1ccc1c2OCO1)OCO3 (stereo partly drawn) [euspeclibcmpd1552],-0.0938 (inactive)
2,C#CCN(C)C(C)Cc1ccccc1 (stereo not drawn) [euspeclibcmpd993],-0.386 (inactive)
3,CCC1(CO)C(=O)NC(=O)NC1=O,1.07 (inactive)
4,COc1cc2occc2c2oc(=O)ccc12 [euspeclibcmpd1717],-0.121 (inactive)
5,O=C(O)Cc1ccccc1 [euspeclibcmpd2440],-0.295 (inactive)
6,NCCc1ccccc1 [euspeclibcmpd2078],0.0184 (inactive)
7,NCC(=O)c1ccccc1 [euspeclibcmpd1673],3.04 (active)
8,C[N+]1([O-])C2CCC1CC(OC(=O)C(CO)c1ccccc1)C2 (stereo not drawn) [euspeclibcmpd2322],-0.247 (inactive)
9,C=CCC1(C(C)CCC)C(=O)NC(=S)NC1=O (stereo not drawn) [euspeclibcmpd2148],-0.0652 (inactive)
10,O=P1(NCCBr)OCCCN1CCCl (stereo not drawn),0.805 (inactive)
11,CNCC(O)c1ccc(O)cc1 (stereo not drawn) [euspeclibcmpd1199],0.983 (inactive)
12,COC(=O)C1=CO[C@@H](C)C2CN3CC[C@]4(C(=O)Nc5ccccc54)C3C[C@H]12 (stereo partly drawn) [euspeclibcmpd2321],-0.26 (inactive)
13,CCCN(CCC)CCc1cccc2[nH]c(O)cc12 [euspeclibcmpd2384],-0.25 (inactive)
14,CCN(C(C)=O)c1cccc(-c2ccnc3c(C#N)cnn23)c1 [euspeclibcmpd886],-0.312 (inactive)
15,CC1(C)C(C=C(Cl)Cl)C1C(=O)OCc1cccc(Oc2ccccc2)c1 (stereo not drawn) [euspeclibcmpd989],-0.481 (inactive)
16,CC(N)Cc1ccc(O)cc1 (stereo not drawn) [euspeclibcmpd2033],-0.0916 (inactive)
17,O=C1c2ccccc2C(=O)c2ccccc21 [euspeclibcmpd2403],-0.277 (inactive)
18,O=C1C(=O)c2ccccc2-c2ccccc21,0.845 (inactive)
19,O=C1C=CC(=O)c2ccccc21 [euspeclibcmpd1754],32.6 (active)

# Reference: the supplement of paper PMC10498489
